Among the test systems are T-47D breast; BT-549 breast; MDA-MB-435 melanoma; SW-620 colon; MCF7 breast; HCT-116 colon; HCC-2998 colon; KM12 colon.
Common to all, as to assay: NCI-60 one-dose screen, 48 h (100 = growth as untreated, 0 = no growth, -100 = all killed)
Holding throughout (conditions): 10 µM unless noted

About 83,000 compounds went through this panel and 20% of them were active in at least one assay; those are over-represented in the sample as a whole.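 Negative percent growth values reflect cell death: -40 means 40% of the cells present at the start died, and -100 means all died.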 The source made the active and inactive calls. The calls were made as follows: active = growth percent below 10; inactive = the rest.

Take `O=C(CCl)N(C1CCCCC1)C1CCCCC1`: the growth in the experiment on T-47D breast is 101% (inactive); in the experiment with BT-549 breast, 97.4% (inactive); in the experiment with MDA-MB-435 melanoma, 106% (inactive); in the experiment on SW-620 colon, 113% (inactive); in the experiment with MCF7 breast it was 96.7% (inactive); with HCT-116 colon it was 101% (inactive). For the same molecule, the growth with HCC-2998 colon was 107% (inactive); in the experiment with KM12 colon, 112% (inactive).
As for `CCOC(=O)CN1/C(=N/c2sc3c(c2C(=O)OCC)CCN(C(=O)OCC)C3)SC(=O)/C1=C\C(=O)OC`, the growth in the experiment on T-47D breast is 30.8% (inactive); in the experiment with BT-549 breast it was 89.4% (inactive); in the experiment with MDA-MB-435 melanoma, 99.7% (inactive); in the experiment on SW-620 colon, 71.6% (inactive); in the experiment with MCF7 breast, 49.3% (inactive); in the experiment with HCT-116 colon it was 71.6% (inactive). The growth with HCC-2998 colon was 94.4% (inactive); in the experiment with KM12 colon, 97.4% (inactive).
On to `COc1ccc(/C=C\c2cc(OC)c(OC)c(OC)c2)cc1OC(=O)c1cccc(Cn2cc(CCOC(=O)c3cccc(Cn4nnc5c4C(=O)c4ccccc4C5=O)c3)nn2)c1`, for which the growth in the experiment on T-47D breast was 67.6% (inactive); in the experiment on BT-549 breast, 27% (inactive); in the experiment with MDA-MB-435 melanoma, -36.3% (active); in the experiment on SW-620 colon it was 27.8% (inactive); in the experiment with MCF7 breast, 8.36% (active); in the experiment with HCT-116 colon, 6.52% (active). Also, the results for the growth in the experiment with HCC-2998 colon and with KM12 colon were 17.6% (inactive) and 9.04% (active), respectively.
As for `COc1ccc(Nc2[nH]n3c(=O)cc(-c4ccccc4)nc3c2C(=O)Nc2ccc(C)cc2)c(OC)c1`, the growth was 83.8% (inactive) with T-47D breast; 92.9% (inactive) in the experiment with BT-549 breast; 96.8% (inactive) with MDA-MB-435 melanoma; 99.5% (inactive) in the experiment with SW-620 colon; 99.6% (inactive) with MCF7 breast; 84.2% (inactive) with HCT-116 colon. Also, the growth with HCC-2998 colon is 111% (inactive); in the experiment with KM12 colon, 106% (inactive).
`Cc1ccc(-c2csc(NC(=O)CCCCl)n2)cc1`: the growth with T-47D breast is 77.2% (inactive); in the experiment with BT-549 breast, 98.1% (inactive); in the experiment with MDA-MB-435 melanoma, 103% (inactive); in the experiment on SW-620 colon, 107% (inactive); with MCF7 breast it was 90.7% (inactive); in the experiment on HCT-116 colon it was 98.6% (inactive). Also, the growth with HCC-2998 colon was 103% (inactive); with KM12 colon it was 95% (inactive).
`N[C@@H]1CCN(C(=O)c2cc3cc(Cl)c(F)c(F)c3[nH]2)C1`: the growth was 82.2% (inactive) with T-47D breast; 1.7% (active) with BT-549 breast; 97.3% (inactive) in the experiment with MDA-MB-435 melanoma; 96.6% (inactive) with SW-620 colon; 94.5% (inactive) in the experiment on MCF7 breast; 92.8% (inactive) in the experiment with HCT-116 colon. In addition, the growth in the experiment with HCC-2998 colon is 96.1% (inactive); in the experiment with KM12 colon it was 98.8% (inactive).
`COc1ccc(-c2cnnn2-c2nonc2-n2cccc2)cc1OC`: the growth in the experiment on T-47D breast is 45.3% (inactive); in the experiment with BT-549 breast, 60.1% (inactive); in the experiment on MDA-MB-435 melanoma, -36.9% (active); with SW-620 colon, 27% (inactive); in the experiment with MCF7 breast, 30.4% (inactive); with HCT-116 colon it was 35.6% (inactive). Moreover, the growth in the experiment on HCC-2998 colon was 62% (inactive); in the experiment with KM12 colon it was 31.7% (inactive).
For the molecule `COc1ccc2c(c1)OC1=C(C(=O)OC1)C2c1cc(OC)c2c(c1)OCO2` (centres undefined), the growth with T-47D breast is 52.1% (inactive); in the experiment with BT-549 breast it was 26% (inactive); in the experiment with MDA-MB-435 melanoma, -22.5% (active); in the experiment with SW-620 colon, 18.7% (inactive); in the experiment with MCF7 breast, 15% (inactive); in the experiment on HCT-116 colon, 10% (inactive). Moreover, the growth in the experiment on HCC-2998 colon is 14.9% (inactive); in the experiment on KM12 colon, 1.61% (active).
Consider `O=[N+]([O-])c1ccc(OCCCOc2ccccc2)cc1`, for which the growth in the experiment on T-47D breast is 110% (inactive); in the experiment with BT-549 breast, 93.1% (inactive); in the experiment on MDA-MB-435 melanoma, 99% (inactive); in the experiment on SW-620 colon, 107% (inactive); in the experiment on MCF7 breast it was 93% (inactive); with HCT-116 colon it was 97.4% (inactive). Also, the growth in the experiment on HCC-2998 colon and in the experiment with KM12 colon was 101% (inactive) each time.
In the case of `COc1cc(C2C3=C(COC3=O)Nc3cc4c(cc32)OCO4)cc2c1OCO2` (centres undefined), the growth is 51.9% (inactive) with T-47D breast; 25.4% (inactive) in the experiment on BT-549 breast; -20.4% (active) in the experiment on MDA-MB-435 melanoma; 17.1% (inactive) in the experiment with SW-620 colon; 13.9% (inactive) in the experiment on MCF7 breast; 6.83% (active) with HCT-116 colon. In addition, the figures for the growth with HCC-2998 colon and in the experiment with KM12 colon were 8.39% (active) and 1.28% (active), respectively.
As to `CC(C)(C)NCCC(O)c1cc2c(Cl)cc(Cl)cc2c2cc(C(F)(F)F)ccc12` (centres undefined), the growth in the experiment with T-47D breast is -78.3% (active); in the experiment with BT-549 breast, 69.6% (inactive); in the experiment with MDA-MB-435 melanoma, -74.4% (active); in the experiment on SW-620 colon, -73.3% (active); in the experiment with MCF7 breast, -81.3% (active); with HCT-116 colon it was -80.3% (active). Further, the growth is -83% (active) in the experiment with HCC-2998 colon and -90.9% (active) in the experiment with KM12 colon.
Regarding `Nc1nnc(-c2ccc3ccccc3c2O)o1`, the growth in the experiment on T-47D breast was 87.2% (inactive); with BT-549 breast, 103% (inactive); in the experiment with MDA-MB-435 melanoma, 110% (inactive); in the experiment on SW-620 colon, 84.9% (inactive); in the experiment on MCF7 breast it was 94% (inactive); in the experiment with HCT-116 colon, 88.5% (inactive). The values for the growth with HCC-2998 colon and with KM12 colon were 89.5% (inactive) and 99.4% (inactive), respectively.
Regarding `CCCCCCCCN(CCCCCCCC)CCCCCCNc1cc(OC)cc2cccnc12`, the growth in the experiment with T-47D breast is 104% (inactive); in the experiment with BT-549 breast, 79.7% (inactive); with MDA-MB-435 melanoma it was 95.2% (inactive); with SW-620 colon, 10.8% (inactive); with MCF7 breast, 61.7% (inactive); with HCT-116 colon it was -30.1% (active). Also, the growth with HCC-2998 colon was 93.4% (inactive); in the experiment on KM12 colon, 58.9% (inactive).

The values are drawn from PubChem BioAssay (NCI).
